# SMN2 splice enh – qHTS Assay for Enhancers of SMN2 Splice Variant Expression. 2.8% of 210,000 active. Potency, µM (doses to about 46.1 µM), most hits filed as activators. HEK293 SMN2-luciferase splicing reporter, luminescence, 30-36 h; further: nearly all actives have a fitted effect of over 55% in size
#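 HEK293 cells carry an SMN2 […]–luciferase reporter in which exon 7 inclusion puts luciferase in frame. Cells were plated 10-12 h before compound addition, then incubated 30-36 h at 37C. ONE-Glo luminescence was read; sodium butyrate at 4.5 mM final served as control.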
# NPC1 prom act – qHTS Assay for NPC1 Promoter Activators. Huh7 NPC1 promoter luciferase reporter, 24 h. Potency, µM (titrated, usually from 9.22 µM), actives largely listed as activators. 2.4% of 320,000 active; further: nearly all actives have a fitted effect of over 60% in size
#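 NPC1 promoter–luciferase Huh7 cells; 24 h compound; luminescence.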
# Rab9 promoter act – qHTS Assay for Rab9 Promoter Activators | AID 485297, 2010 | 2.8% of 320,000 active | Huh7 Rab9 promoter-luciferase reporter, luminescence, 24 h | Potency, µM (doses to about 9.22 µM), usual class: activators; further: nearly all actives have a fitted effect of over 60% in size
#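 Stable Rab9-luc Huh7, 1500 cells/well, 2 h settle; cmpd in DMSO, 24 h, 37 °C/5% CO2; luciferase reagent 10 min RT; luminescence.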
# FLuc modulator – qHTS profiling assay for firefly luciferase inhibitor/activator using purifed enzyme and Km concentrations of substrates (counterscreen for miR-21 project); 6.9% of 360,000 active; purified FLuc, Km substrates, luminescence inhibition; Luciferin 4-monooxygenase (Photinus pyralis), P08659; Potency, µM (titrated, usually from 57.5 µM), most hits filed as inhibitors; further: nearly all actives have a fitted effect of over 55% in size
# Target sequence (P08659 whole entry, looked up): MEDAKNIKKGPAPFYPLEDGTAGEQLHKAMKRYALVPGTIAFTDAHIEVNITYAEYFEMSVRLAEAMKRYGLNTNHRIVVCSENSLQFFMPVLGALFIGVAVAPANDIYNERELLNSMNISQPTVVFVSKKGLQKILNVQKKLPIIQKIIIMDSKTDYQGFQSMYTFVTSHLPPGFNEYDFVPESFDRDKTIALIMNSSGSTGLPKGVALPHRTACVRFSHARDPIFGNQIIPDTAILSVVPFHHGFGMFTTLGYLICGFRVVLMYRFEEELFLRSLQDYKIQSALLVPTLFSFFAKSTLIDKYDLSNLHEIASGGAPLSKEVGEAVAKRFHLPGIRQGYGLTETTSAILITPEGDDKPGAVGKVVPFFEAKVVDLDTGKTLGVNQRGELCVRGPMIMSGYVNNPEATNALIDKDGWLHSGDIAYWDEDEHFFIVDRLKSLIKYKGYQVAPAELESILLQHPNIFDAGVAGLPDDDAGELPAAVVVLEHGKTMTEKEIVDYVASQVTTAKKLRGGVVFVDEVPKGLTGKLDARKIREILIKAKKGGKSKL
#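 Purified P. pyralis luciferase (10nM final) with 10uM D-luciferin and 10uM ATP (Km levels) in 50mM Tris acetate pH 7.5, 10mM Mg acetate, 0.01% Tween-20, 0.05% BSA; qHTS 6-point titration, ~60 µM downward; luminescence read.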
# ELG1 genotox – qHTS screen for small molecules that induce genotoxicity in human embryonic kidney (HEK293T) cells expressing luciferase-tagged ELG1. HEK293T ELG1-luciferase reporter, luminescence, 16 h. Potency, µM (highest dose often 46 µM), actives largely listed as activators. 1.3% of 330,000 active. AID 504466, 2011; further: nearly all actives have a fitted effect of over 60% in size
#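 Quantitative HTS format in 1536-well plates. HEK293T ELG1-luciferase reporter cells receive test compound and are incubated 16 hr at 37 °C, 5% CO2; ONE-Glo added, 30 min room temperature, then luminescence read.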
# Luc counter – Counterscreen for Luciferase (Kinase-Glo TM) Inhibition | Potency, µM (top dose mostly 38.3 µM), most hits filed as inhibitors | Kinase-Glo luciferase, ATP luminescence, 8 min | AID 1379, 2008 | 0.28% of 200,000 active | Luciferin 4-monooxygenase (Photuris pensylvanica), Q27757; further: nearly all actives have a fitted effect of over 60% in size
#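 Recombinant Kinase-Glo luciferase, 10 uM ATP (linear range), luciferin; imidazole pH 7.2 / KCl / MgCl2 / Tween / BSA buffer; 8 min RT; luminescence.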
# A number is an active result; . = inactive; ? = inconclusive; / = no result given; ! = a repeat was not active; [ ] = remark or other dose. An excerpt weighted towards active compounds, which were near 7.4% of everything screened. The call rests on the fitted dose curve; in most records, active means well fitted curve in the direction sought with a large enough effect; inconclusive means small, poorly fitted or top-dose-only effect, or another doubt; inactive means no such curve, though single readings can be large; an effect the other way counts as inactive or inconclusive.
SMILES,SMN2 splice enh,NPC1 prom act,Rab9 promoter act,FLuc modulator,ELG1 genotox,Luc counter
Cc1ccc(CN2CCCn3nc(C(=O)NCCc4ccc(Cl)cc4)cc3C2=O)cc1,/,/,/,.,/,/
Cc1ccc(CC(=O)O/N=C(\N)c2cccc([N+](=O)[O-])c2)cc1,.,.,.,?,.,.
COc1ccc(-c2cn3c(n2)sc2cc(C(=O)NC(C)C45CC6CC(CC(C6)C4)C5)ccc23)cc1 (configuration not stated),/,/,/,.,/,/
COc1ccc(C(CC(=O)NCc2ccccc2)N2Cc3ccccc3C2=O)cc1 (configuration not stated),/,/,/,.,/,/
COc1cccc(/C=N/NC(=O)c2ccccc2NC(=O)c2ccco2)c1OC,/,.,.,11µM,.,/
O=C(Nc1cnc2ccccc2c1)C1COc2ccccc2O1 (configuration not stated),.,.,3.98µM,13.5µM,?,.
CC(OC(=O)c1ccc([N+](=O)[O-])o1)C(=O)Nc1nc(-c2ccc(F)c(F)c2)cs1 (configuration not stated),/,?,?,24µM,.,/
CCCCc1nc2c(c3c1C[C@H](C)OC3)CN(C(=O)c1cc(I)ccc1F)CC2,.[9.22 µM],/,/,/,/,.[7.66 µM]
CCOC(=O)c1cc(-c2ccccc2)n(CC(=O)Nc2ccccc2OCC)c1C,/,/,/,.,/,/
Cc1ccc(NC(=O)C(=O)NCC2CCCO2)cc1C (configuration not stated),11µM,2.8µM,1.3µM,?,8.2µM,.
CCOc1ccc(/C=C2\SC(=S)N(CCC(=O)Nc3ccc(C(=O)O)cc3)C2=O)cc1,/,.,.,2.7µM,.,/
Cc1cc(C)cc(NC(=O)NCCn2nnc3cc(S(=O)(=O)N(C)C)ccc32)c1,/,/,/,.,/,/
c1ccc(-n2cnc3cc(NCc4ccncc4)ccc32)cc1,.,.,?,24µM,.,.
Cc1ccc(-c2csc(N/N=C/c3ccco3)n2)c(C)c1,4µM,.,.,.,.,.
Cc1ccnc(SCC(=O)c2cccs2)n1,?,3.5µM,3.2µM,?,?,.
O=C(O)c1ccccc1Nc1ccccc1,.,.,.,.,.,.
CN(CCC(=O)O)S(=O)(=O)c1ccccc1,.[9.22 µM],/,/,/,/,.[7.66 µM]
Cc1cc(C)cc(C(=O)Nc2cccc(NC(=O)c3ccco3)c2)c1,/,.,.,?,.,/
CN=c1scc(-c2ccco2)n1/N=C/c1ccc(O)c(O)c1,7.9µM,.,.,0.67µM,?,.
CCc1ccc(-c2ccc(C(=O)C(F)(F)F)[nH]2)cc1,?,2µM,1.12µM,2.13µM,?,.
Cc1cc(S(=O)(=O)Nc2cccc(-c3ccc(N4CCOCC4)nn3)c2)c(C)cc1Cl,/,/,/,12µM,/,/
O=C(O)c1ccc(NS(=O)(=O)c2cccc3ccccc23)cc1,/,/,/,/,/,.
C/C(N)=C(/C#N)C(=O)CSc1nnc(-c2ccc(OC(F)F)cc2)o1,11µM,1.4µM,1.3µM,2.7µM,5.8µM,.
COc1ccc(/C=N/NC(=S)Nc2cccc(C(=O)O)c2)cc1OC,.,.,.,5.4µM,.,.
O=C(NCc1cccnc1)c1cnc2n(c1=O)CCS2,.,.,.,.,.,.
SMILES,SMN2 splice enh,NPC1 prom act,Rab9 promoter act,FLuc modulator,ELG1 genotox,Luc counter
O=C(O)c1ccc(NS(=O)(=O)c2ccsc2C(=O)O)cc1,.,/,/,/,/,.
CCOc1cccc2cc(-c3csc(NC(=O)CCC(=O)NCCN4CCCCC4C)n3)c(=O)oc12 (configuration not stated),3.2µM,?,?,11µM,?,.
CCCc1[nH]n(-c2nc3ccccc3s2)c(=O)c1C=NCC1CCCO1 (configuration not stated),.,.,.,.,.,.
O=C1OCCC1Sc1nnc(-c2ccc(Br)cc2)o1 (configuration not stated),.,.,.,6µM,.,.
Cc1cccc(C)c1NC(=O)c1cccc(COc2cc(Cl)ccc2Cl)c1,12.6µM,.,.,.,.,.
O=C(O)c1ccc2c(c1)C(=O)/C(=C\c1ccco1)C2=O,.,.,.,9.53µM,.,.
O=C(O)CCCCn1cnc2c(=S)nc[nH]c21,.[9.22 µM],/,/,/,/,.[7.66 µM]
O=C(Nc1cccc(F)c1)N1CC[C@@]2(CCCN(C(=O)c3csnn3)C2)C1,.,/,/,/,/,.
COc1ccc(N2C(=O)CCC2(C#N)c2ccc(Br)cc2)cc1 (configuration not stated),.,.,.,.,.,.
CCN(CC(=O)Nc1ccc(NC(C)=O)cc1)C(=O)c1cc2ccccc2oc1=O,/,.,.,.,.,/
O=C(NCCc1ccc(Cl)cc1)c1nnc(Cc2ccc(F)cc2)o1,.,/,/,.,/,/
CCCCn1cc(S(=O)(=O)c2cc(C)ccc2C)c(=O)c2cc(F)c(F)cc21,.,/,/,.,/,/
Cc1cccc(-c2cc3nc(C)cc(N4CC(C)CC(C)C4)n3n2)c1 (configuration not stated),.,.,.,.,.,.
Cc1cc(C(=O)COC(=O)c2cc(Cl)ccc2N)c(C)n1Cc1ccco1,14µM,3.5µM,2.5µM,2.4µM,9.2µM,.
CCC(CO)Nc1ncnc2c1cnn2-c1ccc(OC)cc1 (configuration not stated),10µM,1µM,1µM,6.7µM,2.6µM,.
N#CC(=C(/N)Sc1ccccc1N)/C(C#N)=C(\N)Sc1ccccc1N,.,/,/,/,/,/
COc1ccc(-c2cn3cccnc3n2)cc1NC(=O)Nc1cc(C)ccc1C,.,.,.,2.4µM,/,/
CCOC(=O)c1ccc(NC(=O)C2CCCN(c3ncnc4onc(-c5ccc(F)cc5)c34)C2)cc1 (configuration not stated),/,/,/,.,/,/
COC(=O)c1cc(C(=O)N2CCN(c3ccccc3OC)CC2)cc([N+](=O)[O-])c1,/,.,.,21µM,.,.
O=C(CSc1ncnc2nc[nH]c12)c1ccccc1,11µM!,2.8µM,4µM,21µM,.,.[7.66 µM]
Cc1ccc(S(=O)(=O)N2CCc3cc(C(=O)Nc4c(F)cccc4F)ccc32)cc1,.,/,/,.,/,/
COCCOC(=O)c1[nH]c2c(c1C)C(=O)CC(c1ccccc1)C2 (configuration not stated),.,.,.,.,.,.
COc1ccccc1CNC(=O)Cn1ncc2c(C)n(Cc3ccccc3Cl)c(C)c2c1=O,.,/,/,.,/,/
O=C(Nc1ncc([N+](=O)[O-])s1)c1ccccc1Br,/,3.5µM,?,?,.,/
C#CCNC(=O)C1=C[C@@H](C2CCCCC2)C[C@@H](OCc2ccc(CO)cc2)O1,/,.,.,15µM,.,/
Cc1ccccc1N/N=C/c1c(C)nc2ccccn12,/,.,.,12µM,.,/
Cc1ccc(OCCNC(=O)c2ccccc2O)cc1,/,.,.,?,.,/
N#Cc1ccccc1COC(=O)CCC(=O)c1cccs1,/,.,.,12µM,.,/

# High-throughput results from PubChem BioAssay.
